# Screens: PubChem BioAssay, National Center for Advancing Translational Sciences (NCATS)
# IL-1B inflam inh – inflammasome signaling inhibition, IL-1 beta readout; THP-1 LPS/ATP IL-1B secretion, AlphaLISA, 16 h; active compounds read low; activity change, % at 57.5 µM; 360,000 compounds, 4.7% hits; AID 743279; in the data active = activity change below about -50%; inconclusive = mostly about -30% to -49%
#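 THP-1 cells pretreated 1 hr with compounds (up to 57.5 uM final), then stimulated with LPS (250 ng/mL final) plus ATP (1.25 mM final); secreted IL-1B measured by AlphaLISA after 16 hr, decreased signal indicating inhibition.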
# HT1080 IDH1KD tx – toxicity to HT-1080 IDH1 knockdown cells (counter line) | 360,000 compounds, 2% hits | Potency, µM (series often up to 46.1 µM), for inactives: top-dose activity, negative = toxicity, usual class: cytotoxic | AID 686971 | HT-1080 IDH1 knockdown viability, ATP luminescence, 48 h;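 also: potency is read from the fitted curve at half-maximal effect; 0% = DMSO wells and -100% = cell-free medium wells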
#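 IDH1KD HT-1080 cells, 750/well, RPMI + 5% FBS; compound pinned after 2 h settling; 48 h, 37 °C; CellTiter-Glo luminescence; % activity normalised to DMSO and no-cell wells; curves fitted, classed by r2 and efficacy.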
# DT40 TDP1 CPT – DT40-hTDP1 cell growth loss with CPT. chicken DT40 Tdp1-/-;hTDP1 cells + 20 nM CPT, ATP luminescence, 48 h. Potency, µM (series often up to 46.2 µM), without a hit: top-dose activity change, negative = growth inhibition, usual class: inhibitors. 420,000 compounds, 12% hits. AID 686979; also: potency is read from the fitted curve at half-maximal effect; nearly all actives have a fitted effect of over 55% in size
#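 Chicken DT40 Tdp1-/- cells complemented with human TDP1, 400 cells/well, exposed to compounds plus 20 nM camptothecin for at least 48 h at 37 C; viability read as ATP content by CellTiter-Glo luminescence.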
# DT40 TDP1 no CPT – qHTS for Inhibitors of human tyrosyl-DNA phosphodiesterase 1 (TDP1): qHTS in cells in absence of CPT; DT40 Tdp1-/- hTDP1 cells, no CPT, ATP luminescence, 48 h; Potency, µM (titrated, usually from 46.2 µM), for the others: top-dose activity change, negative = growth inhibition, hits mostly inhibitors; 420,000 compounds, 15% hits; AID 686978, 2013; also: potency is read from the fitted curve at half-maximal effect; nearly all actives have a fitted effect of over 55% in size
#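 DT40 Tdp1-/-;hTDP1 cells, no CPT (DMSO vehicle only), 400 cells/well; compounds pin-transferred; ≥48 hr, 37 °C; CellTiter-Glo 30 min RT dark, luminescence read.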
# HT1080NT lethal – kills 2HG-producing HT-1080-NT fibrosarcoma cells | HT-1080-NT fibrosarcoma viability, CellTiter-Glo ATP luminescence, 48 h | Potency, µM (titrated, usually from 46.1 µM), without a hit: at the highest dose activity, negative = less viability, hits mostly cytotoxic | 360,000 compounds, 1.6% hits;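 also: NT is the 2HG producing partner of a matched IDH1 knockdown line; potency is read from the fitted curve at half-maximal effect; 0% = DMSO-treated cells and -100% = media-only wells without cells; nearly all actives have a fitted effect of over 55% in size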
#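 750 cells/well, RPMI + 5% FBS; 2 h settle, compound pin-transfer, 48 h at 37 degrees C. CellTiter-Glo 10 min RT, luminescence. Normalized to DMSO and media-only wells.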
# ALOX12 inh – ALOX12 (human) lipoxygenase inhibition. P18054. purified 12hLO, xylenol orange hydroperoxide absorbance. Potency, µM (top dose mostly 108 µM), without a hit: top-dose activity change, negative = inhibition, most hits filed as inhibitors. 580,000 compounds, 1.1% hits. AID 1671190; also: potency is read from the fitted curve at half-maximal effect
# Target sequence (P18054 whole entry, looked up): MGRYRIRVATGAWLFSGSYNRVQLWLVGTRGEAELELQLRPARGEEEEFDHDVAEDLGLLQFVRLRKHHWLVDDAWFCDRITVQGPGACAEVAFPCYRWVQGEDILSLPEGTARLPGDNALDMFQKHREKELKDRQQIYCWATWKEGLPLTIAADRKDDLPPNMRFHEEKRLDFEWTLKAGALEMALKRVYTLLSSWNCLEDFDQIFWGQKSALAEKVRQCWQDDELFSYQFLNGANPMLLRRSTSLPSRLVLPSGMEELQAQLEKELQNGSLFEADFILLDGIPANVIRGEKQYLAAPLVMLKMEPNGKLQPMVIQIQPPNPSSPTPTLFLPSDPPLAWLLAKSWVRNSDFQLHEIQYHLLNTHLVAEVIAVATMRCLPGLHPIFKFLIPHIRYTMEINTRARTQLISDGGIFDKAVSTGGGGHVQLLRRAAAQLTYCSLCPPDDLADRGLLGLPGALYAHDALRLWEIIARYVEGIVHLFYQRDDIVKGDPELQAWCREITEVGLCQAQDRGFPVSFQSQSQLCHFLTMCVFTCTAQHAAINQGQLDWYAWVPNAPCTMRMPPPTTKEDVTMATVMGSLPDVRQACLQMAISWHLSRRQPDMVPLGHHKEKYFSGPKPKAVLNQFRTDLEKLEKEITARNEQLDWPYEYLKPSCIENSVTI
#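 Purified human 12hLO at 150 nM in 25 mM Hepes, 0.01% Triton X-100, pH 7.0, preincubated 15 min at room temperature with compound. Reaction started with 40 uM arachidonic acid, 30 min at room temperature. Hydroperoxide measured by Fe-xylenol orange, 573/405 nm absorbance ratio.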
# * = called active by the depositor; ? = inconclusive; . = no result shown; [ ] = another dose, or the depositor's remark. The sample as a whole holds a higher share of hits than the screen did. Unless noted, calls follow the shape of the dose curve; as a rule, active = well fitted curve in the direction sought with a large enough effect; inconclusive = small, poorly fitted or top-dose-only effect, or another doubt; inactive = no such curve, though single readings can be large; an effect the other way counts as inactive or inconclusive. Unless noted, % is scaled to controls: 0 for no effect and ±100 for the full control effect.
SMILES,IL-1B inflam inh,HT1080 IDH1KD tx,DT40 TDP1 CPT,DT40 TDP1 no CPT,HT1080NT lethal,ALOX12 inh
Cc1cc(S(=O)(=O)N2CCOCC2)ccc1F,10,13%,-12%,-7%,11%,0%
CCOC(=O)CSC1=C(C#N)C(c2ccc(Cl)cc2)CC(=O)N1 (stereo not drawn),-5,-5%,?,?,-10%,?
Cc1ccc(C(O)c2ncc(-c3ccc(C(F)(F)F)cc3)[nH]2)cc1F (stereo not drawn),-23,?,?,21µM*,?,-11%
Cc1ccc(S(=O)(=O)Nc2ccc3c(c2)C(=O)N([C@H](C)CO)C[C@H](C)[C@@H](CN(C)C(=O)Nc2ccc(C(F)(F)F)cc2)O3)cc1,?,-29%,?,?,-20%,?
COc1ccc(CCNC(=O)c2cnc3ccc(C)cn3c2=O)cc1OC,.,.,21µM*,?,.,-20%
Nn1c(SCc2ncc(-c3ccccc3)o2)nnc1-c1ccccc1F,.,.,.,.,.,6.3µM*
COc1ccc(NC(=O)c2cc(=O)c3cc(C)ccc3o2)cc1,.,.,.,.,.,-37%
CCC12CN3CC(CC)(CN(C1)C3c1c[nH]c3ccccc13)C2=O (stereo not drawn),.,.,-85%,16µM*,.,0%
CCOc1ccc(CCNC(=O)c2ccc(OCc3c(C)noc3C)cc2)cc1OCC,2,-9%,26µM*,21µM*,?,-1%
COc1ccc(-c2nc3c(c(SCC(=O)N4CCCCC4)n2)Cc2c(CO)cnc(C)c2O3)cc1,.,.,2.6µM*,1.3µM*,.,0%
Cc1ccc(NC(=O)CSc2nnc(Cc3csc(C)n3)o2)cc1,18,1%,0%,?,-7%,25%
c1cncc(CNc2ncncc2-c2cccnc2)c1,.,.,13%,9%,.,?
O=C(CN1CCC(n2nnc3cc(F)ccc32)CC1)Nc1ccccc1N1CCOCC1,-19,-22%,16µM*,18µM*,0%,4%
O=C(N/N=C/C=C/c1ccccc1)c1cc(C2CC2)[nH]n1,-54*,0%,7%,-20%,-2%,284%
Cc1ccc(Nc2cc(C)c3ccc(O)cc3n2)cc1C,-18,-22%,18µM*,18µM*,-23%,?
COc1ccc(Cl)cc1NC(=O)CSc1nc(Nc2ccccc2)nc(N2CCOCC2)n1,-15,-22%,?,18µM*,-19%,94%
COCCCN=C1NN=C(c2cc(C)n(-c3ccccc3F)c2C)CS1,17,?,16µM*,8.2µM*,?,-16%
S=C(NCc1cccnc1)Nc1ccc(Oc2ccccc2)cc1,0,-9%,?,?,-14%,?
CCOC(=O)C1CCN(C(=O)CN2C(=O)COc3ccc(C(C)(C)C)cc32)CC1,-7,4%,-12%,?,-12%,-2%
CCOC(=O)C1=C(C)NC(=O)NC1c1ccc([N+](=O)[O-])o1 (stereo not drawn),-8,2%,?,-27%,1%,0%
O=Cc1cccc(OCc2cccc3ccccc23)c1,?,?,4.1µM*,2.6µM*,?,5%
COc1ccc(CCNC(=O)c2cnc3sc(N4CCCC4)nn3c2=O)cc1OC,.,.,?,23µM*,.,-21%
CCN(CC)c1ccc(S(=O)(=O)N2CCOCC2)cc1NC(=O)C1CC1,0,6%,-3%,-13%,14%,196%
Cc1cc(C)c2c(c1)[C@]1(C(=O)N2)N2CCC[C@H]2[C@@H](C(=O)c2ccc(F)cc2)[C@]12C(=O)Nc1ccccc12,.,.,.,.,.,2%
CC(C)n1nc(C(=O)OCC#N)c2ccccc2c1=O,.,.,.,.,.,-3%
SMILES,IL-1B inflam inh,HT1080 IDH1KD tx,DT40 TDP1 CPT,DT40 TDP1 no CPT,HT1080NT lethal,ALOX12 inh
COc1ccc(C(=O)Cn2nc(CNc3ccc(Br)cc3)[n+]3c2CCCCC3)cc1,-80*,?,3.7µM*,2.6µM*,?,-8%
CN(C)c1cccc(C(=O)N2CCCC(CCC(=O)NCc3ccccc3F)C2)c1 (stereo not drawn),-16,?,?,?,?,7%
O=C(Nc1ccc(-c2nc3ccccc3o2)c(O)c1)c1cc(-n2cnnc2)ccc1Cl,-14,?,26µM*,?,-26%,-11%
COc1cc(/C=C2/NC(=O)NC2=O)cc(Br)c1OCc1ccc2ccccc2c1,.,.,.,.,.,-2%
Cc1ccc(OCC(=O)N2CCC3(CC2)N(CC2CC2)C(=O)CS3=O)cc1 (stereo not drawn),.,.,.,.,.,31%
COc1cc(C)c2c(c1C)C[C@H]([C@H](C)C(=O)NC1CCCC1)CC2,.,.,.,.,.,-1%[176 µM]
Cn1cccc1CN1CCC2(CC1)CNC(=O)c1ccccc1O2,.,.,.,.,.,9%[6.33 µM]
Cc1ccc(N2C(=O)C3C4C=CC(CNC(=S)N5CCN(c6cccc(C)c6)C(C)C5)(O4)C3C2=O)cc1 (stereo not drawn),27,-3%,9.2µM*,4.6µM*,30%,-23%
CCCN1CCC(NC(=S)Nc2cccc(Cl)c2Cl)CC1,12,-7%,18µM*,?,-18%,-9%
Cc1ccc(S(=O)(=O)N2CCN(c3nc(-n4ccnn4)nc4ccccc34)CC2)cc1,.,12%,13µM*,16µM*,20%,.
C[S+](=O)([O-])c1ccc(-c2nc(C(=O)NCCc3ccc(Cl)cc3)n3ccccc23)cc1,.,.,.,.,.,2%[6.33 µM]
Cc1ccc(CNC(=O)c2ccc(C)o2)cc1,.,.,.,.,.,22%
CCOC(=O)Cc1csc(NC(=O)COc2ccc(N(C)S(=O)(=O)c3cccs3)cc2)n1,-5,-3%,?,29µM*,-5%,0%
Cc1ccc(/C=N/n2c(-c3ccco3)n[nH]c2=S)s1,32,20%,-1%,?,20%,?
CCCCNc1c(-c2ccc(OC)c(SC3CCCCC3)c2)nc2cnccn12,-70*,?,?,?,?,.
COc1cc(C)ccc1OCCCCOc1ccccc1C(C)=O,8,0%,1.8µM*,?,9%,-5%
CC(NC(=O)C1c2ccccc2-c2ccccc21)C1CC2CCC1C2 (stereo not drawn),.,.,.,.,.,11%
CCc1nnc(NC(=O)CCN(c2cc(C)cc(C)c2)S(=O)(=O)c2ccc(Cl)cc2)s1,89,-8%,?,18µM*,1%,-16%
